Gli-Sufu block: blocks Gli-Sufu signaling in a luciferase reporter | Sufu-KO-LIGHT fibroblasts, Gli luciferase reporter luminescence | inhibition, % at 5 µM | 340,000 tested, 0.74% active | AID 588413;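 active = inhibition above about 55%, limit read from the data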
697 NFkB inh: inhibitors of the PMA/ionomycin-induced NF-kB reporter in 697 B cells | 697 B-cell NF-kB luciferase reporter, 16 h | inhibition, % at 4 µM | 330,000 tested, 0.33% active | AID 435022; in the data active = inhibition above about 35%
Jurkat NFkB inh: lowers PMA/ionomycin-induced NF-kB signal in Jurkat cells. PMA/ionomycin-induced NF-kB luciferase reporter, luminescence. 330,000 tested, 0.53% active. inhibition, % at 4 µM; in the data active = inhibition above about 50%
Beta apoptosis: beta cell apoptosis inhibition. 300,000 tested, 0.8% active. AID 435005. INS-1E cytokine-induced death, ATP luminescence, 48 h; percent of positive-control rescue, neutral wells zero. protection from apoptosis, % (test concentration not listed);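 active = Every replicate reaches about 75%, or at least half do and their mean reaches it too, limit read from the data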;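 note: higher means more ATP so stronger rescue from cytokine killing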
Mdm2 MdmX PPI: disrupts the human Mdm2-MdmX interaction; O15151+Q00987; SaOS-2 split-luciferase Mdm2/MdmX complementation, luminescence; inhibition, % at 8 µM; 330,000 tested, 3% active; AID 485346;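 active = inhibition of at least 50% at 8 µM in the primary screen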
Target sequence (O15151 whole entry, looked up): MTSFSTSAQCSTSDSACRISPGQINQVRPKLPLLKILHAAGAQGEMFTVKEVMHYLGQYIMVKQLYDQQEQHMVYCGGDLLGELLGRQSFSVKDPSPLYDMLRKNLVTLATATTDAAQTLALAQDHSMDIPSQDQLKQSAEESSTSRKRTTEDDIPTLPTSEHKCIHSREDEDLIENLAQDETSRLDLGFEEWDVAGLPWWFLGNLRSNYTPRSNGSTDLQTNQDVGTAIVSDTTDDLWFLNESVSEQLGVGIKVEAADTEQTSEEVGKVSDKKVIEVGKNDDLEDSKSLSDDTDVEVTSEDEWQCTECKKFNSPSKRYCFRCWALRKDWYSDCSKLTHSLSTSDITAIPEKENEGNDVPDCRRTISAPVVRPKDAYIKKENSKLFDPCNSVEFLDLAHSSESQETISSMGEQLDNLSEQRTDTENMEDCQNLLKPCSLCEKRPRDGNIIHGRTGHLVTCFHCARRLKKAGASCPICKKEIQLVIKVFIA
Target sequence (Q00987 whole entry, looked up): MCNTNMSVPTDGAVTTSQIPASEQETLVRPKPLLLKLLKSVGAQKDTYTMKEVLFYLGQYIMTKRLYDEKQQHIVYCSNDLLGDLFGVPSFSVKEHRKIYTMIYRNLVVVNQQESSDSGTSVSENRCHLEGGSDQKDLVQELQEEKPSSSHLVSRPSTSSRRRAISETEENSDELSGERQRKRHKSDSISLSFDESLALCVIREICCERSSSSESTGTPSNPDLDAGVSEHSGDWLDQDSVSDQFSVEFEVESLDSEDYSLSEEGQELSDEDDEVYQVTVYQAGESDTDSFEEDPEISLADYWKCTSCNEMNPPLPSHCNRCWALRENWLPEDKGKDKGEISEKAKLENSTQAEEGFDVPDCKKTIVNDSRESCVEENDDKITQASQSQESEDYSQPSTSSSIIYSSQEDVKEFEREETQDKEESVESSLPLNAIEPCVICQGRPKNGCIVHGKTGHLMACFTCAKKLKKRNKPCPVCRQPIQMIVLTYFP
Jurkat NFkB conf: inhibitors of the PMA/ionomycin-induced NF-kB reporter in Jurkat cells, retest; inhibition, % at 4 µM; AID 435020; shares compounds with Jurkat NFkB inh; Jurkat NF-kB luciferase, 16 h; 2,700 tested, 27% active;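 active = inhibition reaching about 45% at 4 µM in either replicate, limit read from the data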
Large screens that a line does not name were inactive (follow-up assays come after a bar, where shown). In the library only some 4% were active in any assay of this set; here they are far more common.

O=C(c1cc2cc(Cl)ccc2o1)N1CCCCCC1	none (no result: Beta apoptosis)
O=C(c1cccc(Cl)c1)N1CCC(N2CCC(C(=O)N3CCOCC3)CC2)CC1	none
COc1ccc(-c2noc(CCC(=O)N3CCN(c4cccc(F)c4)CC3)n2)cc1	none (no result: Jurkat NFkB inh, Beta apoptosis)
CC(C)NC(=O)NC(=O)COc1ccc(Br)cc1Br	none | Jurkat NFkB conf inactive
CC(=O)Nc1ccc(C(=O)NC2CCCC2)cc1	none
CC1(C)C(=O)NCCN1C(=O)CC1C(=O)NCCN1Cc1cccc(C(F)(F)F)c1 (configuration not stated)	none (no result: Beta apoptosis)
CC(C)c1nc2sc3c(=O)[nH]cnc3c2c2c1CCC2	none
O=C(Nc1ccncc1)C1CCCN(S(=O)(=O)c2cccc3cccnc23)C1 (configuration not stated)	Jurkat NFkB inh 63.0 | Jurkat NFkB conf inactive
CC(C)c1ccc2nc(NC(=O)C3CC3)sc2c1	none | Jurkat NFkB conf inactive
COCCCNC(=O)c1ccc2c3c(onc13)-c1ccccc1C2=O	none
Cc1ccnc2c1ccc1ccccc12	none (no result: Beta apoptosis)
CC1(C)C(=O)OC(c2ccc([N+](=O)[O-])cc2)C(C)(C)C1=O (configuration not stated)	none
Cc1cc(C)nc(N/N=C/c2ccccc2OCc2ccccc2)n1	none
O=C(/C=C/c1cccc([N+](=O)[O-])c1)OC1CCCCC1=O (configuration not stated)	none
CC1(C)Cc2nc3sc4c(=O)n(CC(=O)NCc5ccco5)cnc4c3cc2CO1	Jurkat NFkB inh 50 | Jurkat NFkB conf inactive
O=C(N/N=C1\CC(c2ccccc2)Oc2ccccc21)c1ccc(O)cc1 (configuration not stated)	none
CCn1cc(C(=O)Nc2ncccc2O)c(=O)c2cc(F)c(N3CCN(C(=O)c4ccco4)CC3)cc21	none
CCCC(=O)n1nc(-c2cccnc2)nc1NCc1ccccc1	none (no result: 697 NFkB inh, Jurkat NFkB inh, Beta apoptosis, Mdm2 MdmX PPI)
CCCCCc1ccc(-c2cn(CCc3c[nH]c4ccccc34)nn2)cc1	Jurkat NFkB inh 56 | Jurkat NFkB conf inactive
Cc1ccc(O)c(NC(=O)C2CC(c3cccc(Br)c3)=NO2)c1 (configuration not stated)	Jurkat NFkB inh 63.0 | Jurkat NFkB conf inactive
COc1cc2c(cc1OC)C(COc1ccc([N+](=O)[O-])cc1)N(C(C)=O)CC2 (configuration not stated)	Jurkat NFkB inh 67.9 (no result: Beta apoptosis) | Jurkat NFkB conf inactive
O=C(Nc1cccc(-c2csc(Nc3cccc(C(F)(F)F)c3)n2)c1)c1ccccc1	none
O=c1[nH]c(SCc2ccc([N+](=O)[O-])cc2)nc2[nH]ncc12	none
COC(=O)C1C(=O)c2c([nH]c(C(=O)OC3CCCC3C)c2C)CC1C (configuration not stated)	none | Jurkat NFkB conf inactive
COC(=O)CCn1nc(-c2ccc(C)cc2)c2ccccc2c1=O	none
Cc1ccc(NC(=O)c2ccc(Cl)cc2Cl)cc1O	none
C#CCOCCOCCOCCNc1nc(N2CCN(C(=O)CCCCCCCCCCNC(=O)[C@H]([C@@H](C)CC)n3cc(CCCCCN)nn3)CC2)nc(N2CCN(C(=O)CCCCCCCCCCNC(=O)[C@H](CCCCN)n3cc(CCCC(=O)O)nn3)CC2)n1	none
COC(=O)c1sccc1NC(=O)c1cc(-c2ccc(C)cc2)nc2ccccc12	none
C(=C\c1nc(-c2ccccc2)no1)/c1ccccc1	none (no result: Gli-Sufu block) | Jurkat NFkB conf inactive
O=C(NCc1ccc(Cl)cc1)c1ccc2ccccc2n1	none
CCOc1cc(C#N)c(NC(=O)c2cccnc2Cl)cc1OCC	none
Cc1cccc(OCC(=O)OCC(=O)N2CCN(C(=O)c3ccco3)CC2)c1C	none
S=c1nc(NCc2cccc(Cl)c2)c2ccccc2[nH]1	none (no result: Beta apoptosis)
O=C(N/N=C/c1cn(-c2ccccc2)nc1-c1cc2ccccc2o1)c1ccncc1	none | Jurkat NFkB conf inactive
COc1ccc(C2C(C(=O)Nc3cc(OC)c(OC)c(OC)c3)c3ccccc3C(=O)N2C)cc1 (configuration not stated)	Jurkat NFkB inh 75.2 (no result: Beta apoptosis) | Jurkat NFkB conf inactive
O=C(c1ccc(S(=O)(=O)N2CCCCCC2)cc1)N1CCN(c2ccccc2F)CC1	none
Cc1ccc(/C=C2/NC(=O)N(Cc3ccccc3)C2=O)s1	none
CSCCC(NC(=O)c1ccc(C(C)(C)C)cc1)C(=O)O (configuration not stated)	none
c1ccc(CN2CCC(Nc3ncnc4sccc34)CC2)cc1	Jurkat NFkB inh 58 | Jurkat NFkB conf inactive
Nc1c(C(=O)Nc2ccccc2)nnn1-c1ccc2c(c1)OCCO2	none | Jurkat NFkB conf inactive
c1ccc(N2CCN(c3cnc4ccccc4n3)CC2)cc1	none | Jurkat NFkB conf inactive
CC(=O)N(CN1C(=O)c2ccc([N+](=O)[O-])cc2C1=O)c1cccc(C(=O)O)c1	none
Cc1sc(NC(=O)c2ccco2)nc1-c1ccccc1	none | Jurkat NFkB conf inactive
Cc1cc(C)c(C#N)c(SCc2nnc(-c3ccccc3[N+](=O)[O-])o2)n1	none | Jurkat NFkB conf inactive
COc1ccccc1-c1noc(CCCC(=O)NC2CCCC2)n1	none
Cc1cc(O)ccc1N/C=C/c1onc(C)c1[N+](=O)[O-]	none
CCCOC1CCCN(C(=O)c2ccc(OC)c(OC3CCN(C(C)C)CC3)c2)C1 (configuration not stated)	none
CN1CCC(=O)N([C@H](CO)c2ccccc2)CC1	none
O=C(Nc1ccc2c(c1)CCC2)c1cccs1	none | Jurkat NFkB conf inactive
CCn1c(=S)sc2c(=O)n(-c3ccccc3)c(SC)nc21	none
Fc1ccc(-c2nnc(-c3ccc(Cl)cc3Cl)o2)cc1	none (no result: Gli-Sufu block)
Cc1cccc(/C=N/Nc2nncc3ccccc23)c1	none | Jurkat NFkB conf inactive
O=C(O)[C@@H]1CCCN1S(=O)(=O)c1cccc2cccnc12	none
CCc1ccc(CN(C)Cc2nc(COc3ccccc3)no2)nc1	none
Cc1cc2c(cc1C)CSC(c1ccc3ccccc3c1O)SC2	none
O=C(COC(=O)c1ccc[nH]c1=O)NC1CC1	none
CC1=C(C#N)C(c2cn(-c3ccccc3)nc2-c2cccs2)C(C#N)=C(C)N1	Jurkat NFkB inh 53 | Jurkat NFkB conf inactive
O=C(CNS(=O)(=O)c1ccc(Br)s1)N1CCN(c2ccc(F)cc2)CC1	none
COc1cc(NC(=O)c2ccccc2Cl)ccc1NC(=O)c1cccs1	none
COc1cccc(N2CCN(c3ccc([N+](=O)[O-])cn3)CC2)c1	Jurkat NFkB inh 63.8 | Jurkat NFkB conf inactive
O=C1C=C(c2ccc3ncccc3c2)C[C@@H](c2ccc3c(c2)OCO3)C1	Jurkat NFkB inh 69.6 | Jurkat NFkB conf 49.7
Cc1ccc(S(=O)(=O)Cc2ccc(C(=O)N3CCN(c4cccc(C)c4C)CC3)o2)cc1	Jurkat NFkB inh 58 | Jurkat NFkB conf 52
CN1CCc2nc(NC(=O)COc3ccc4ccccc4c3)sc2C1	none
CC(=O)OCCN(C)c1cc(SC(C)C)c2nonc2c1[N+](=O)[O-]	none
Oc1ccccc1C1NN=C(c2ccccc2)S1 (configuration not stated)	none (no result: Beta apoptosis) | Jurkat NFkB conf inactive
O=C1COc2ccc(C(=O)COc3ccc([N+](=O)[O-])cc3)cc2N1	none

Source: PubChem BioAssay (several laboratories)
